TDP1 block: TDP1 (human) enzyme inhibition. hit rate 0.28% among 350,000. Potency, µM (doses to about 130 µM), without a hit: at the top dose activity change, negative = inhibition, most hits filed as inhibitors. recombinant TDP1, AlphaScreen DNA substrate cleavage. Q9NUW8; also: % is scaled to controls: 0 for no effect and ±100 for the full control effect; nearly all actives have a fitted effect of over 40% in size
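AlphaScreen read-out: signal falls as enzyme removes the 3' tyrosine-FITC from a 5'-biotinylated DNA oligo (15 nM, 5 min, RT). Enzyme was E. coli-made recombinant Tdp1 at 1 nM, exposed to compound for 15 min beforehand; beads 10 ug/ml, 10 min.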
HP1b chromo inh: blocks HP1-beta chromodomain binding to methylated histone tails | P83916 | AlphaScreen HP1-beta / biotin-H3K9me3 peptide binding | Potency, µM (highest dose often 114 µM), for the others: top-dose activity change, negative = inhibition, most hits filed as inhibitors | hit rate 0.56% among 390,000 | AID 540317; also: nearly all actives have a fitted effect of over 70% in size
Target sequence (P83916 whole entry, looked up): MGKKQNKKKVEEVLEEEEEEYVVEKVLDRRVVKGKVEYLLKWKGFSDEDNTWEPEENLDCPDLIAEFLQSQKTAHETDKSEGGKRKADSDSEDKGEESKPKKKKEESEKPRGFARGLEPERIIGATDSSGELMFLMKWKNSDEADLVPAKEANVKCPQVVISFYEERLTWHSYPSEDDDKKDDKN
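Compound inhibition of the preformed complex between 50 nM HP1-beta and 50 nM biotinylated H3K9me3 peptide was read by AlphaScreen. Buffer was PBS pH 7.4 with 0.01% Tween-20. Incubations ran 30 min at room temperature, with 10 ug/mL donor/acceptor beads.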
Sfp inh: blocks B. subtilis Sfp PPTase activity; Q9F4F7; Biochemical Sfp PPTase activity, qHTS; Potency, µM, inactives show largest response in the series, negative = inhibition, hits mostly inhibitors; hit rate 3.5% among 310,000; AID 1490;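 also: the enzyme is Sfp with the accession as filed and its product quenches rhodamine fluorescence; 0% = enzyme reaction without inhibitor and -100% = no enzyme wells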
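Step 1, compound plus 15 nM Sfp-PPTase, 15 min, room temperature. Step 2, add rhodamine-CoA (5 uM) and BHQ-2-YbbR (12.5 uM). Step 3, read 525/598 nm fluorescence at 0 and 30 min.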
JMJD2A Tudor: blocks the human JMJD2A Tudor domain. AlphaScreen JMJD2A-Tudor / H3K4me3 peptide binding. Potency, µM (highest dose often 114 µM), inactives show at the highest dose activity change, negative = inhibition, actives largely listed as inhibitors. hit rate 4.4% among 390,000. AID 504339; also: % is scaled to controls: 0 for no effect and ±100 for the full control effect; nearly all actives have a fitted effect of over 50% in size
G9a inh: inhibitors of human histone lysine methyltransferase G9a; Q96KQ7; G9a H3K9 monomethylation, AlphaScreen, 2 h; Potency, µM (highest dose often 102 µM), for the others: top-dose activity, negative = inhibition, hits mostly inhibitors; hit rate 8.8% among 350,000; AID 504332; also: % is scaled to controls: 0 for no effect and ±100 for the full control effect; nearly all actives have a fitted effect of over 75% in size
Target sequence (Q96KQ7 913-1193 limits assumed): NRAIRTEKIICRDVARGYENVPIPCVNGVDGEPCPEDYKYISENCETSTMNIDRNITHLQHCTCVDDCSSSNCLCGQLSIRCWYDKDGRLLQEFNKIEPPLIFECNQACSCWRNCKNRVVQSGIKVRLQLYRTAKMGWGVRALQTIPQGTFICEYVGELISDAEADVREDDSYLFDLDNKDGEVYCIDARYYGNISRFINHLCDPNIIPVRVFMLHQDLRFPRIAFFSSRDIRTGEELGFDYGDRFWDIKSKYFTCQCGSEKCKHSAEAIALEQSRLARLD
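Compounds were preincubated with 20 nM G9a for 15 min, after which biotinylated H3K9 peptide (500 nM) and SAM (20 uM) started a 2 h room-temperature reaction. Monomethylated product was quantified by antibody-based AlphaScreen chemiluminescence.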
BAZ2B block: BAZ2B (human) inhibition; AlphaScreen BAZ2B-H3K14Ac peptide displacement; Q9UIF8; AID 504333; hit rate 4.4% among 360,000; Potency, µM (highest dose often 114 µM), without a hit: top-dose activity change, negative = inhibition, hits mostly inhibitors; also: % is scaled to controls: 0 for no effect and ±100 for the full control effect; nearly all actives have a fitted effect of over 60% in size
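Compounds, titrated to a top concentration of 110 uM, were incubated 30 min at room temperature with preformed BAZ2B/acetyl-K14 H3 peptide complex (50 nM each). Proximity signal was measured by AlphaScreen after 20 min with beads.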
Starred values were filed as active, the others as inactive; ? = inconclusive; nt = not tested or not shown; [ ] = remark or other dose. The list is not random: actives were taken first. Their share in the collection is about 12%. Calls follow the shape of the dose curve; as a rule, active = well fitted curve in the direction sought with a large enough effect; inconclusive = small, poorly fitted or top-dose-only effect, or another doubt; inactive = no such curve, though single readings can be large; an effect the other way counts as inactive or inconclusive. Potency is read from the fitted curve at half-maximal effect.

SMILES	TDP1 block	HP1b chromo inh	Sfp inh	JMJD2A Tudor	G9a inh	BAZ2B block
CC(C)OCC(O)CN1CCN(CCN2C(=O)c3cccc4cccc(c34)C2=O)CC1 (configuration not stated)	2%	24%	1%	-25%	?	-19%[57.1 µM]
CC(NC(=O)COC(=O)CCc1nc2ccccc2c(=O)[nH]1)c1ccccc1 (configuration not stated)	5%	39%	4%	-9%	?	-17%
CC1CN(C(=O)CCNC(=O)c2ccc(Cl)cc2)CC(C)O1 (configuration not stated)	2%	34%	5%	-1%	17%	-3%
COc1cccc(Cn2c(=O)c(-c3ccc(Cl)cc3)nc3cnc(N4CCNCC4)nc32)c1	nt	nt	40µM*	nt	4%[0.501 µM]	nt
COc1cc2nc(N(CCCN(C)C)C(=O)c3ccc(S(=O)(=O)N(C)C4CCCCC4)cc3)sc2cc1OC	nt	-15%	nt	-35%	45µM*	-29%
COC(=O)c1cc(C(=O)OCC(=O)NC(=O)NCc2ccccc2)cc([N+](=O)[O-])c1	4%	-5%	nt	?	-45%[2.33 µM]	-27%
COc1ccc(C2=Nn3c(nnc3-c3ccco3)SC2)cc1OC	-10%	9%	?	8%	-17%[59 µM]	20%
Oc1ccc(NCc2cccc(OCc3ccccc3)c2)cc1	8%	?	?	50µM*	13µM*	-29%
COc1ccc(C(=O)c2nc3c(n2O)CCCC3)cc1OC	5%	1%	-23%	50µM*	?	-27%
Cc1ccc(OCC(=O)N2CCN(C(=O)c3ccc([N+](=O)[O-])cc3)CC2)cc1	6%	14%	?	-7%	50µM*	-7%
CCOC(=O)/C(C#N)=C1\CC2CCC1(C)C2(C)C (configuration not stated)	5%	?	40µM*	-5%	3.2µM*	0%
CCn1c(C)cc2c(c1=O)C(c1ccncc1)C(C#N)=C(N)O2 (configuration not stated)	-1%	33%	3%	2%	40µM*	6%
COc1cc(C(=O)NCC(=O)N/N=C/c2ccc(OC(=O)c3ccco3)cc2)cc(OC)c1OC	1%	37%	17%	-12%[57.1 µM]	-2%	-28%
Cc1cc2c(s1)c1cnn(Cc3ccc(Br)cc3)c(=O)c1n2C	nt	nt	nt	-33%	nt	nt
CC(C)N(Cc1nccn1C)C(=O)CC1C(=O)NCCN1Cc1ccc(F)cc1 (configuration not stated)	5%	40%	-8%	1%	?	-37%
C=CCOc1ccc(/C=C/C(=O)OCC(=O)N(C)CC(=O)Nc2ccccc2Cl)cc1	nt	41%	nt	-18%	-4%	2%
CCN1CCN(CC(=O)c2cc(Cl)ccc2Cl)CC1	-4%	24%	-12%	-18%	14µM*	-24%
COc1ccc(CCN(C)CCCOc2ccc(S(=O)(=O)c3[nH]c4ccccc4c3C(C)C)cc2)cc1OC	17%[56.1 µM]	nt	40µM*	nt	nt	nt
COc1ccc(Cl)cc1NC(=O)CN(C)C(=O)c1ccc2c(c1)CC(c1ccccc1)OC2=O (configuration not stated)	0%	10%	nt	?	?	-8%
COc1ccc(C(=O)C=Cc2cccs2)c(O)c1	nt	?	nt	45µM*	nt	nt
Cc1cc2c(ncn2C)c(NS(=O)(=O)c2ccccc2Cl)c1C	0%	5%	-9%	-23%	?	6%
Cc1c(Cl)ccc2sc(N3CCN(C(=O)CCS(=O)(=O)c4ccc(F)cc4)CC3)nc12	8%	13%	nt	-12%	2%[59 µM]	-7%
COC(=O)C(C)Sc1nc2c(c(=O)[nH]c(=O)n2C)n1CCC(C)C (configuration not stated)	7%[56.1 µM]	20%	-8%	9%	-10%[59 µM]	-6%
COC(=O)C(Cc1ccc(O)cc1)NC(=O)CCc1nc2ccccc2s1 (configuration not stated)	nt	0%	-4%	-10%	40µM*	-38%
N#CC(c1ccccc1)N(CCCCl)C(=O)c1ccccc1 (configuration not stated)	4%	63%	-3%	3%	45µM*	5%
SMILES	TDP1 block	HP1b chromo inh	Sfp inh	JMJD2A Tudor	G9a inh	BAZ2B block
CCn1c(NCc2cccc(Cl)c2)nc2ccccc21	3%	25%	nt	0%	11%[59 µM]	-2%
CN(C)CCC(c1ccccc1)c1ccccn1 (configuration not stated)	8%[56.1 µM]	19%	-1%	-7%	-4%[59 µM]	?
O=S(=O)(Nc1ccc2c(c1)nc1n2CCN(Cc2ccccc2)C1)c1ccc(F)cc1	8%	48%	16%	89µM*	?	-32%
Cc1ccccc1-n1c(SC/C(O)=C(\C#N)c2nc3ccccc3[nH]2)nnc1-c1ccncc1	12%	?	10%	79µM*	?	-2%
CC(=O)Nc1ccc(NC(=O)CS(=O)(=O)c2cn(CC(=O)N3CCCC3)c3ccccc23)cc1	3%	30%	-8%	-10%	40µM*	-30%
Cc1ccc(NC(=S)c2ccncc2)c(C)c1	1%	52%	19%	0%	79µM*	?
CCOC(=O)c1cc(C)sc1NC(=O)CN1CCN(C(=O)c2ccco2)CC1	4%	0%	14%	-20%	57%	-16%
O=C1c2ccc(-c3ccc(F)cc3OCc3ccccc3)cc2S(=O)(=O)c2cccc(C(=O)N3CCN(c4ncc(Br)cn4)CC3)c21	6%	6%	nt	?	nt	nt
COc1ccccc1-n1c(SCC(=O)c2ccc(O)cc2O)nc2cc([N+](=O)[O-])ccc21	8%	-17%	1%	25µM*	?	?
COc1ccc(S(=O)(=O)N2CCN(CC(=O)Nc3ccc(C)c(F)c3)CC2)cc1	9%	16%	-25%	-20%	45µM*	5%
O=C(CN1CCN(C2CCCCC2)CC1)NCCC1=CCCCC1	-9%	?	79µM*	13µM*	nt	50µM*
COCCSc1nnc(NS(=O)(=O)c2ccc(C)cc2)s1	2%	10%	12%	-22%[57.1 µM]	19%[12.7 µM]	?
CCc1ccc(/C=C2/SC(N3CCOCC3)=NC2=O)cc1	nt	-14%	-16%	-4%	nt	-10%
Cc1ccccc1OCC(=O)Nc1ccc(S(=O)(=O)Nc2ncccn2)cc1	-6%[12.3 µM]	37%	nt	-15%	?	1%
CCOc1cccc(/C(O)=C2/C(=O)C(=O)N(CCOC)C2c2ccco2)c1 (configuration not stated)	nt	19%	?	79µM*	?	9%
COc1cc(/C=C2\SC(=S)N(Nc3ncc(C(F)(F)F)cc3Cl)C2=O)ccc1O	9%	?	?	?	40µM*	35µM*
